This is a sample that favours compounds with a hit; in the whole collection about 14% have one here.
Giardia FBPA inh = inhibitors of Giardia lamblia fructose-1,6-bisphosphate aldolase; A8B2U2; purified Giardia FBPA; Potency, µM (titrated, usually from 59.6 µM), without a hit: at the highest dose activity, negative = inhibition, usual class: inhibitors; 0.71% of 290,000 active; also: potency is read from the fitted curve at half-maximal effect; nearly all actives have a fitted effect of over 55% in size
Target sequence (A8B2U2 whole entry, looked up): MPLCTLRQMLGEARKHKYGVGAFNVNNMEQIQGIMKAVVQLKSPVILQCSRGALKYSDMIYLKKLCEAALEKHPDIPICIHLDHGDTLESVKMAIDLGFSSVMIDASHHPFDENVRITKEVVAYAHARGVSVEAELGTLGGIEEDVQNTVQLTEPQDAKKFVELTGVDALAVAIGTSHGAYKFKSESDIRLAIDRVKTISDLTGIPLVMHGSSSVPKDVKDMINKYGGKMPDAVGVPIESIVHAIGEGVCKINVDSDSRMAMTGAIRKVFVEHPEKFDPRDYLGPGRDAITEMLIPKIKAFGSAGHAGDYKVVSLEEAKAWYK
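40 nM FBPA preincubated 10 min at RT with compound (up to 57.5 uM final), then substrate plus GAPDH/TPI/NAD/arsenate coupling and diaphorase/resazurin added. Fluorescence read after 20 min at RT, 525/598 nm.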
Sm TGR block = blocks Schistosoma mansoni thioredoxin glutathione reductase; Q962Y6; purified TGR, DTNB reduction, TNB absorbance 405 nm; Potency, µM (doses to about 114 µM), for inactives: at the top dose activity change, negative = inhibition, most hits filed as inhibitors; 3% of 360,000 active; also: potency is read from the fitted curve at half-maximal effect; nearly all actives have a fitted effect of over 60% in size
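TGR 20 nM + NADPH 100 uM (dispensed conc.), cpd preinc 15 min RT; start with NADPH (500 uM addition) then DTNB (15 mM addition). Kinetic TNB absorbance, 405 nm filter. Four-parameter Hill fit across titration.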
Pf growth 48h = inhibits P. falciparum growth in the first generation, 48 h; P. falciparum luciferase growth in erythrocytes, 48 h; Potency, µM (highest dose often 28.7 µM), without a hit: top-dose activity change, negative = inhibition, hits mostly inhibitors; 5.9% of 310,000 active; also: potency is read from the fitted curve at half-maximal effect
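Read-out is firefly luciferase luminescence from an integrated reporter in P. falciparum, so falling signal marks reduced parasite growth. Infected erythrocytes were at 2% hematocrit and 0.1% parasitemia (final) in Albumax-supplemented RPMI 1640.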
HCMV inh = inhibitors of human cytomegalovirus; HFF cells, HCMV-luciferase reporter, 72 h; hits give low values; AID 1259415; 4.5% of 410,000 active; activity change, negative = inhibition, % at 57.5 µM; in the data active = activity change below about -60%; inconclusive = no clear call, values can overlap the other calls; inactive = above about -39%
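HFF cells seeded 16 h at 37C, treated with compounds, infected with luciferase-reporter HCMV at MOI 1 PFU/cell; luciferase read at 72 h post infection, normalized to buffer-only and Salinomycin controls.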
Pf growth 96h = P. falciparum growth inhibition at 96 hours; P. falciparum luciferase reporter growth, 96 h; Potency, µM (titrated, usually from 28.7 µM), inactives show at the top dose activity change, negative = inhibition, hits mostly inhibitors; 6.9% of 320,000 active; also: potency is read from the fitted curve at half-maximal effect
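Two-generation exposure (96 h) targets delayed-death phenotype. Reporter parasites carrying integrated firefly luciferase, in red cells at 2% hematocrit and 0.05% parasitemia final, kept at 37 C, 5% CO2; luminescence loss indicates inhibition.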
An asterisk follows results filed as active; ? = inconclusive; . = no result shown; [ ] = another dose, or the depositor's remark. Unless noted, calls follow the shape of the dose curve; as a rule, active = well fitted curve in the direction sought with a large enough effect; inconclusive = small, poorly fitted or top-dose-only effect, or another doubt; inactive = no such curve, though single readings can be large; an effect the other way counts as inactive or inconclusive. % is scaled to controls: 0 for no effect and ±100 for the full control effect.

SMILES | Giardia FBPA inh | Sm TGR block | Pf growth 48h | HCMV inh | Pf growth 96h
COC(=O)[C@@]1(Cc2ccc(F)cc2)[C@H]2c3cc(C(=O)N(C)C)n(CC4CC4)c3C[C@H]2CN1C(=O)c1ccccc1 | -5% | . | . | 12 | .
O=S1(=O)NC(=NCC(c2ccco2)N2CCCCC2)c2ccccc21 (centres undefined) | -1% | -18% | ? | 0 | 13µM*
COc1cccc(-c2ccc(NC(=O)C3CCCN(Cc4cnc(C)n4C)C3)cc2)c1 (centres undefined) | 3% | 2% | ? | ? | -8%
CC(C)(C)c1ccc(-c2noc(CCC(=O)Nc3cccc(Cl)c3)n2)cc1 | . | 13% | . | -89* | .
O=C(Cn1ncc2c3ccccc3n(Cc3ccc(Cl)cc3)c2c1=O)NCCC1=CCCCC1 | . | -1% | . | 2 | .
CCCCOc1ccc(C(=O)CCN2CCCCC2)cc1 | -5% | 0.32µM* | -14% | -9 | -1%
CCOC(=O)c1c(S(=O)(=O)N2CCN(c3ccc(C(C)=O)cc3)CC2)c(C)n(C)c1C | 10% | -5% | -22% | 70 | 15%
O=C(NC(=S)NCc1ccc(F)cc1)c1ccccc1 | -1% | 18µM* | 5% | ? | 27%
O=C(C1CCN(Cc2cc(Cl)ccc2O)CC1)N1CCN(Cc2ccccc2)CC1 | -16% | 2% | ? | -7 | 9%
C[n+]1c(-c2ccccc2)cc2c(=Cc3ccc([N+](=O)[O-])cc3)c3ccccc3n21 | . | . | . | -101* | .
CCCc1cc(C(=O)N2CCCC(C(=O)c3cccc4ccccc34)C2)n(C)n1 (centres undefined) | -9% | -13% | 0% | 0 | ?
CCN(CC)C(=O)CSc1nc2ccccc2c(=O)n1OC | -2% | -23% | -23% | -39 | 13µM*
CCN1CCN(S(=O)(=O)c2ccc(OC)c(NC(=O)c3ccccc3F)c2)CC1 | . | -6% | -14% | ? | 7.4µM*
CCc1ccc(S(=O)(=O)NCC2(N3CCOCC3)CCCCC2)cc1 | . | -24% | ? | ? | ?
COCCn1c(Cc2ccccc2)nnc1SCC(=O)Nc1oc(C)c2c(C)n[nH]c(=O)c12 | . | 50µM* | -6% | -17 | 13%
Cc1ccc2nc3c(cc2c1)c(NC(=O)C(C)(C)C)nn3CC(C)C | 2% | -12% | 13µM* | -19 | 1µM*
O=C(CN1CCN(C(c2ccccc2)c2ccccc2)CC1)N1N=CCC1c1ccccc1 (centres undefined) | -6% | 4% | ? | -5 | 12µM*
O=C(NCCc1ccccc1Cl)c1ccc(Cn2c(=O)c3cccn3c3cccnc32)cc1 | . | 0% | . | -84* | .
CCN(CC)CCCOC(=O)C(OC)(c1ccccc1)c1ccccc1 | -3% | -8% | . | -24 | -27%
COc1cc(C(=O)OCCN2CCCCC2)ccc1O | 3% | 5% | -3% | 3 | -35%
O=C1NC(=O)C2(CCCc3ccc(N(CCCl)CCCl)cc32)N1 (centres undefined) | . | . | . | -81* | .
Cn1c(=O)c2c(ncn2CC(=O)Nc2ccccc2Sc2ccccc2)n(C)c1=O | -1% | -6% | -6% | -76* | .
Cn1c(=O)c2c(nc(CN3CCN(c4ccccc4F)CC3)n2Cc2ccc(F)cc2)n(C)c1=O | . | 3% | . | 1 | .
Cc1cc(-c2ccc(C(C)C)c(S(=O)(=O)N3CCOc4ccccc43)c2)on1 | -5% | -3% | 15µM* | -64* | 19%
COc1cccc(/C=N/NC(=O)c2cc(-c3cccn3C)n[nH]2)c1 | -3% | -24% | ? | -21 | 12µM*
SMILES | Giardia FBPA inh | Sm TGR block | Pf growth 48h | HCMV inh | Pf growth 96h
COc1cccc(N2CCN(Cc3nc4scc(-c5ccccc5)c4c(=O)[nH]3)CC2)c1 | -4% | -1% | -10% | -61* | ?
CCCN(CC1CC1)CC(O)c1ccccc1 (centres undefined) | -28% | 6% | 15µM* | . | 13µM*
CCOC(=O)[C@H]1[C@H]2COc3ccc(OC)cc3[C@@H]2N2C(=O)CN(CC3CCCO3)C(=O)[C@@]12C (some centres undefined) | . | -2% | -5% | 20 | ?
Cc1c(NC2(C#N)CCCC2)c(=O)n(-c2ccccc2)n1C | -11% | 40µM* | 3% | . | -11%
C=CCN(CC=C)C(=S)NC(=O)c1ccc(OC)c(Br)c1 | -10% | -20% | 10µM* | . | 15µM*
Brc1cccc(Cn2c(-c3cncs3)nc3ccccc32)c1 | 7% | -17% | 10µM* | 16 | 8.3µM*
Cc1cc(-c2ccccc2)nc(N(C)NC(=O)c2cccc(C(F)(F)F)c2)c1S(C)(=O)=O | -1% | 1% | . | 11 | 3.7µM*
O=C(Nc1c2c(nn1-c1cccc(Cl)c1)CS(=O)(=O)C2)c1ccco1 | -7% | 45µM* | -4% | -18 | ?
CC(C)CN(C(=O)CCC(=O)OCc1ccc(Cl)cc1Cl)c1c(N)n(CC(C)C)c(=O)[nH]c1=O | . | 9% | -34% | -17 | ?
Oc1ccccc1/C=N/N1CCN(c2ccccn2)CC1 | -4% | 4% | 86% | -28 | 42%
CCOc1ccc(S(=O)(=O)Nc2ccc(C(=O)NCC(C)(C)N3CCOCC3)cc2)cc1 | . | 0% | ? | -22 | -5%
Cc1cccc(OCc2nnc(SCC(=O)N3c4ccccc4CCc4ccccc43)o2)c1 | -8% | 3% | 10µM* | ? | ?
CCOc1ccc(NC(=O)CN(C)C(=O)c2ccc(C)o2)cc1OCC | 0% | -12% | 22% | 75 | 34%
O=C(NCC(=O)N(c1ccc2c(c1)OCCO2)C(C(=O)NC1CCCC1)c1ccco1)c1ccco1 (centres undefined) | -6% | -30% | ? | -2 | 0.83µM*
O=C(Nc1ccc(F)cc1)C1C(c2ccccc2)C1(Cl)Cl (centres undefined) | -7% | 7% | -10% | -68* | -1%
CCN(CC)CCN(Cc1cc2cc(C)ccc2[nH]c1=O)C(=O)Nc1ccccc1OC | -14% | -1% | ? | -18 | .
O=C(NCc1nc2ccccc2[nH]1)C1=C[C@H](c2ccc3c(c2)OCO3)C[C@H](OCc2ccc(CO)cc2)O1 | 2% | -14% | -6% | -5 | -23%
O=C(O)/C=C\C(=O)NCc1ccccc1 | 5% | -17% | 5% | 29 | 21%
CCn1c2ccccc2c2cc(CN3CCN(Cc4ccccc4C)CC3)ccc21 | . | -1% | . | 123 | .
Clc1ccc2ccc3cccnc3c2n1 | -1% | 7% | ? | -36 | ?
Cc1cc(C(=O)COc2ccccc2Cl)c(C)n1-c1ccc2c(c1)OCO2 | -12% | -11% | ? | 28 | 8.3µM*
CCn1c(Sc2ccc([N+](=O)[O-])cn2)nnc1-c1ccco1 | -24% | -34% | ? | -86* | -18%
Cc1noc(C)c1-c1nccc(NC2CC2)n1 | 5% | . | . | . | .
O=C(c1ccccc1S(=O)(=O)NCc1ccccc1)N1CCCC1 | 2% | 5% | . | -1 | 15µM*
Cc1cc(NC(=O)c2ccc(-c3ccccc3[N+](=O)[O-])o2)no1 | . | . | . | -3 | .

Screening data: PubChem BioAssay, National Center for Advancing Translational Sciences (NCATS)
